# Laboratory results taken from PubChem BioAssay (EPA / NIEHS).
# Active and inactive are the calls of the source. The calls were made as follows: active = hit-call score of the fitted dose curve at least 0.9, where 1 is the maximum; inactive = score below 0.9.
# Assays:
# [1] = ATG_CRE_CIS: Attagene CIS-FACTORIAL HepG2 Assay for human cAMP Responsive Element (CRE) binding protein 3 (AID 2282926); details: HepG2 CRE cis-reporter, Attagene multiplexed mRNA; actives raise or lower the signal
# Procedure, shortened: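 We dosed HepG2 cells bearing multiple cis-promoter reporter units for 24 h and measured reporter mRNA by RT-PCR with capillary electrophoresis detection. Bidirectional concentration-response fitting used DMSO as negative control.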
# [2] = ATG_DR4_LXR_CIS: Attagene CIS-FACTORIAL HepG2 Assay for human Liver X Receptor (LXR), DR4 submotif (AID 2282929); details: HepG2 Attagene DR4 cis-reporter, mRNA transcription; actives raise or lower the signal
# Procedure, shortened: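 HepG2, transient MRTU transfection, cis-element (DR4) promoter; 24 h compound exposure; total RNA → oligo(dT) RT → PCR → 6-FAM primer extension → HpaI cut → CE. Gain/loss vs DMSO, bidirectional fit.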
# [3] = ATG_AP_1_CIS: Attagene CIS-FACTORIAL HepG2 Assay for human Activator Protein 1 (AP-1) (AID 2282931); details: HepG2 Attagene cis-factorial AP-1 reporter mRNA; actives raise or lower the signal
# Procedure, shortened: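 Transient MRTU transfection of HepG2 → 24 h chemical treatment → RNA isolation, RT-PCR, 6-FAM labelling, HpaI digest → capillary electrophoresis. Fit: bidirectional, DMSO negative control.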
# [4] = ATG_AP_2_CIS: Attagene CIS-FACTORIAL HepG2 Assay for human Activator Protein 2 (AP-2) (AID 2282932); details: HepG2 AP-2 cis-reporter, Attagene transcription factor profiling; actives raise or lower the signal
# Procedure, shortened: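 Multiplexed mRNA reporter assay in HepG2: cis-regulated units report endogenous factor activity after 24 h treatment. Fluorescence from capillary electrophoresis of RT-PCR products gives the signal, with DMSO as baseline.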
# [5] = ATG_BRE_CIS: Attagene CIS-FACTORIAL HepG2 Assay for human Bone Morphogenetic Protein (BMP) Response Element (BRE) (AID 2282933); details: HepG2 BMP response element reporter, Attagene transcription factor profiling; actives raise or lower the signal
# Procedure, shortened: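 Endogenous transcription factor activity read in transiently transfected HepG2 cells after 24 h chemical exposure. Bidirectional curve fitting against DMSO; readout is reporter transcript level by RT-PCR with capillary electrophoresis of labelled products.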
# [6] = target: Retinoic acid receptor alpha (Homo sapiens) (UniProt P10276); assay: ATG_DR5_RAR_CIS: Attagene CIS-FACTORIAL HepG2 Assay for human Retinoic Acid Receptor Alpha (RARE), DR5 submotif (AID 2282934); details: HepG2 Attagene cis-factorial RARE DR5 reporter, mRNA; actives raise or lower the signal
# Procedure, shortened: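 After 24 h of chemical exposure, transiently transfected HepG2 cells were lysed for total RNA; the DR5-regulated reporter transcript was quantified via RT-PCR and capillary electrophoresis, with activity fitted bidirectionally against DMSO.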
# [7] = target: Transcription factor E2F1 (Homo sapiens) (UniProt Q01094); assay: ATG_E2F_CIS: Attagene CIS-FACTORIAL HepG2 Assay for human E2F Transcription Factor 1 (AID 2282935); details: HepG2 Attagene cis-reporter, E2F reporter RNA transcripts; actives raise or lower the signal
# Procedure, shortened: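 Measures reporter transcript levels via RT-PCR with capillary electrophoresis detection in HepG2 cells harboring cis-regulated reporter units; 24 h post-dose; bidirectional curve fitting with DMSO as baseline.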
# [8] = ATG_E_Box_CIS: Attagene CIS-FACTORIAL HepG2 Assay for human Enhancer Box (E-box) (AID 2282936); details: HepG2 E-box cis-reporter transcription, actives raise or lower the signal
# Procedure, shortened: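 First, HepG2 cells receive multiple cis-regulated reporter constructs by transient transfection. Next, chemicals are applied for 24 h. Finally, reporter mRNA is quantified via RT-PCR and capillary electrophoresis, with DMSO as baseline.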
# [9] = ATG_M_61_CIS: Attagene CIS-FACTORIAL HepG2 Assay for M61 Transcription Factor (Internal Marker) (AID 2282937); details: HepG2 Attagene CIS-FACTORIAL M61 internal marker reporter; actives raise or lower the signal
# Procedure, shortened: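 Human liver HepG2, transient MRTU transfection (cis promoter elements), 24 h compound. Total RNA → oligo(dT) RT → PCR → FAM label → HpaI → CE. Internal background marker; bidirectional fitting, DMSO = baseline.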
# [10] = ATG_EGR_CIS: Attagene CIS-FACTORIAL HepG2 Assay for human Early Growth Response 1 (EGR1) (AID 2282938); details: HepG2 Attagene CIS-FACTORIAL EGR reporter mRNA; actives raise or lower the signal
# Procedure, shortened: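 Transient transfection of human HepG2 with multiple cis-regulated reporter units, chemical exposure 24 h, total RNA isolated. Reverse transcription, PCR, fluorescent labelling and capillary electrophoresis quantify reporter transcripts; activity fitted bidirectionally against DMSO.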
# [11] = ATG_M_19_CIS: Attagene CIS-FACTORIAL HepG2 Assay for M19 Transcription Factor (Internal Marker) (AID 2282939); details: HepG2 Attagene CIS-FACTORIAL M19 internal marker reporter; actives raise or lower the signal
# Procedure, shortened: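 Internal marker readout, fitted in both directions against DMSO, from HepG2 cells carrying transfected cis-element reporter constructs; RT-PCR and capillary electrophoresis of reporter mRNA after 24 h exposure.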
# [12] = ATG_ERE_CIS: Attagene CIS-FACTORIAL HepG2 Assay for Estrogen Response Element (ERE) (AID 2282940); details: HepG2 ERE cis-reporter, Attagene RNA transcript; actives raise or lower the signal
# Procedure, shortened: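 After 24 h compound treatment, RNA from transfected HepG2 cells was reverse-transcribed, reporter cDNA PCR-amplified, FAM-labelled, HpaI-cut and resolved by capillary electrophoresis. ERE-driven cis reporter transcripts reflect endogenous factors; gain or loss scored against DMSO.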
# [13] = target: Hepatocyte nuclear factor 3-beta (Homo sapiens) (UniProt Q9Y261); assay: ATG_FoxA2_CIS: Attagene CIS-FACTORIAL HepG2 Assay for human Forkhead box A2 (FOXA2) (AID 2282942); details: HepG2 cis-reporter transcription factor activity, 24 h; actives raise or lower the signal
# Procedure, shortened: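 Transient MRTU transfection of HepG2 liver cells; 24 h treatment; total RNA → oligo(dT) RT → PCR → FAM primer extension → HpaI cut → CE. Bidirectional fit vs DMSO.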
# [14] = ATG_FoxO_CIS: Attagene CIS-FACTORIAL HepG2 Assay for human Forkhead box O (FoxO) (AID 2282943); details: HepG2 Attagene cis-reporter, FoxO element, mRNA; actives raise or lower the signal
# Procedure, shortened: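 Transfected HepG2 reporter cells exposed to test chemical for 24 h; reporter RNA measured by reverse transcription, PCR and fluorescent capillary electrophoresis; curves fitted for increases and decreases against DMSO.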
# [15] = ATG_GATA_CIS: Attagene CIS-FACTORIAL HepG2 Assay for human GATA Binding Protein (AID 2282944); details: HepG2 GATA cis-element reporter, Attagene multiplex mRNA; actives raise or lower the signal
# Procedure, shortened: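 Reporter transcripts from a GATA cis-regulated unit, among multiplexed reporters in transfected HepG2 cells, were measured by RT-PCR with capillary electrophoresis after 24 h dosing. Induction or loss scored relative to DMSO.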
# [16] = target: CCAAT/enhancer-binding protein beta (Homo sapiens) (UniProt P17676); assay: ATG_C_EBP_CIS: Attagene CIS-FACTORIAL HepG2 Assay for human CCAAT/Enhancer Binding Protein (C/EBP) beta (AID 2282927); details: HepG2 Attagene cis-factorial transcription factor reporter; actives raise or lower the signal
# Procedure, shortened: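 HepG2, transient MRTU transfection, 24 h treatment. RT-PCR plus CE fluorescence; DMSO negative control, bidirectional fit.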
# [17] = ATG_CMV_CIS: Attagene CIS-FACTORIAL HepG2 Assay for human CMV (Internal Marker) (AID 2282928); details: HepG2 CMV promoter reporter, transcription factor profiling; actives raise or lower the signal;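 also: endpoint acts as a background internal control marker rather than a target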
# Procedure, shortened: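 HepG2 cells transiently transfected with multiple cis-regulated reporter units; 24 h compound exposure. Reporter mRNA quantified by RT-PCR, 6-FAM primer-extension labeling, HpaI digestion and capillary electrophoresis; bidirectional fitting against DMSO baseline.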
# [18] = target: Aryl hydrocarbon receptor (Homo sapiens) (UniProt P35869); assay: ATG_Ahr_CIS: Attagene CIS-FACTORIAL HepG2 Assay for human Aryl Hydrocarbon Receptor (Ahr) (AID 2282930); details: HepG2 AhR cis-factorial reporter transcription; actives raise or lower the signal
# Procedure, shortened: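 Endogenous factor activity is tracked through cis-promoter reporter units transfected into HepG2 cells. Transcript levels at 24 h are read by fluorescent RT-PCR and capillary electrophoresis, with activity in either direction scored relative to DMSO.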
# [19] = ATG_Ets_CIS: Attagene CIS-FACTORIAL HepG2 Assay for human Erythroblast Transformation Specific (ETS) (AID 2282941); details: HepG2 ETS cis-reporter transcription, actives raise or lower the signal
# Procedure, shortened: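 HepG2 cells transiently transfected with cis-promoter reporter transcription units were dosed for 24 h; reporter mRNA was measured by RT-PCR, 6-FAM primer extension, HpaI digestion and capillary electrophoresis, with bidirectional fitting against DMSO baseline.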
# Sequence of CCAAT/enhancer-binding protein beta (Homo sapiens) (P17676 whole entry, looked up): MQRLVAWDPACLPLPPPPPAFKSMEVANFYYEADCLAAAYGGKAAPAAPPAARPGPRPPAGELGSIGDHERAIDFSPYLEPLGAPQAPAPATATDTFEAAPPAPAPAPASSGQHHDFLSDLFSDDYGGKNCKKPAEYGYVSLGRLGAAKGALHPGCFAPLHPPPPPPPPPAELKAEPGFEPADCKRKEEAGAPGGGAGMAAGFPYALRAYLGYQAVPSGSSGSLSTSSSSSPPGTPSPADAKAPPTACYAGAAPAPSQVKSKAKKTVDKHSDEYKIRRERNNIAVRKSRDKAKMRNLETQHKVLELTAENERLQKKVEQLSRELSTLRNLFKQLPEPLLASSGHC
# Sequence of Hepatocyte nuclear factor 3-beta (Homo sapiens) (Q9Y261 whole entry, looked up): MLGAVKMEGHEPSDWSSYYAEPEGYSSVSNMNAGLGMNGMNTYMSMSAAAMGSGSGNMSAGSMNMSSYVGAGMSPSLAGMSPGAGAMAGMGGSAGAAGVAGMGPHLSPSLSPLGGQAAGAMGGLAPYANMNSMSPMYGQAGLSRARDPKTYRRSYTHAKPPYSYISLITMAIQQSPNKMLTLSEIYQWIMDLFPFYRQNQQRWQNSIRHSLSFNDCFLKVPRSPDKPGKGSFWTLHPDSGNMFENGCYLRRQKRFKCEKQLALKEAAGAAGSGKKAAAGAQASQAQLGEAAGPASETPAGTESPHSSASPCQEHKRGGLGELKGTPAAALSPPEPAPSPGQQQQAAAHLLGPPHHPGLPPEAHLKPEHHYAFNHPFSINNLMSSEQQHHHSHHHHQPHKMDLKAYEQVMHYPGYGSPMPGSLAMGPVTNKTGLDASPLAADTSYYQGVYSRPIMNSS
# Sequence of Transcription factor E2F1 (Homo sapiens) (Q01094 whole entry, looked up): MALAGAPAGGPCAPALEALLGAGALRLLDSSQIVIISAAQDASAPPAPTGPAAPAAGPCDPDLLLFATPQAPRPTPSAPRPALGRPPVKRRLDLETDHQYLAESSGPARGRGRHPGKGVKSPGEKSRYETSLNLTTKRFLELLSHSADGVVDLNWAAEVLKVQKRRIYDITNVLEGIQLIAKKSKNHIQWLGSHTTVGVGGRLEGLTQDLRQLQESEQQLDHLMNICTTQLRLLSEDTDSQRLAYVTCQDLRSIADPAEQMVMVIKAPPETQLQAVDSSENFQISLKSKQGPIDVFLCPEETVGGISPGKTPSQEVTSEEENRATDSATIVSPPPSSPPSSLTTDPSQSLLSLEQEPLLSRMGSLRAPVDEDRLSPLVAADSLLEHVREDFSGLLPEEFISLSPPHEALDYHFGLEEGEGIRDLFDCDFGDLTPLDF
# Sequence of Aryl hydrocarbon receptor (Homo sapiens) (P35869 whole entry, looked up): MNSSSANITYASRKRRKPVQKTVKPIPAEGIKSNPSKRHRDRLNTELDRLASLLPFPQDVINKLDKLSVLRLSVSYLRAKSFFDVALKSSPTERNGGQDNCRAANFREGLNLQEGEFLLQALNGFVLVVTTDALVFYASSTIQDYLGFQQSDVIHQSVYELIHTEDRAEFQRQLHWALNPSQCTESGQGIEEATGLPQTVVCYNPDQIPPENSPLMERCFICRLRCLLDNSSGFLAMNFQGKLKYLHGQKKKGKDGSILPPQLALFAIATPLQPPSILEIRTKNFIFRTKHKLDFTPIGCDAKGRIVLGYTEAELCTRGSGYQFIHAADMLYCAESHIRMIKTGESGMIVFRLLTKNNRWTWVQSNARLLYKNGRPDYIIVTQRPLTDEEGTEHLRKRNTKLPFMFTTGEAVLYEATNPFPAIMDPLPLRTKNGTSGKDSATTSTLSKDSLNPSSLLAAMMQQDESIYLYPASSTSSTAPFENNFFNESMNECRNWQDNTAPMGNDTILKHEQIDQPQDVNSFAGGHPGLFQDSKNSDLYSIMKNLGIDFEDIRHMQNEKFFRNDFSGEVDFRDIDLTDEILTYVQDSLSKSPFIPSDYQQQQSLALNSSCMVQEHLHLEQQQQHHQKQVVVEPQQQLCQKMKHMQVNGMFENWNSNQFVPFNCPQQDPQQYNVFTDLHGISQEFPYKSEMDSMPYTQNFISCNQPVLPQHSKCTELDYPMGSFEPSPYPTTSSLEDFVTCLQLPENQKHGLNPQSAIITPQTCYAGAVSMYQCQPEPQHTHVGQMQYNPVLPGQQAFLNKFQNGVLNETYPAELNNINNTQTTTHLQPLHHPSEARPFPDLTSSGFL
# Sequence of Retinoic acid receptor alpha (Homo sapiens) (P10276 whole entry, looked up): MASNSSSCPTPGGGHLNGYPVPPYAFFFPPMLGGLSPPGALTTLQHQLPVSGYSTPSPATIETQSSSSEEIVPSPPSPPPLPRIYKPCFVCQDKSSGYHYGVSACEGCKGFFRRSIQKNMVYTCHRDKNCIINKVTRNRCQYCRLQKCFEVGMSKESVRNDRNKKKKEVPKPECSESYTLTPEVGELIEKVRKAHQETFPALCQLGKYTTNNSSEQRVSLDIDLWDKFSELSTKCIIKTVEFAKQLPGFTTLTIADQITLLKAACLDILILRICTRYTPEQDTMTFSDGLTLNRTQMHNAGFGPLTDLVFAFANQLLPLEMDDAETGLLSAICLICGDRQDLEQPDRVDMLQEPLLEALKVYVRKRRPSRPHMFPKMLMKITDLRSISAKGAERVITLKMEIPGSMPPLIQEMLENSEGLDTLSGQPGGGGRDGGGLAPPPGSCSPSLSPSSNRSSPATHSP
compound,measurement,setting,value
CC(O)CN (stereo unspecified),outcome,[1],inactive
same,outcome,[2],inactive
same,outcome,[3],inactive
same,outcome,[4],inactive
same,outcome,[5],inactive
same,outcome,[6],inactive
same,outcome,[7],inactive
same,outcome,[8],inactive
same,outcome,[9],inactive
same,outcome,[10],inactive
same,outcome,[11],inactive
same,outcome,[12],inactive
same,outcome,[13],inactive
same,outcome,[14],inactive
same,outcome,[15],inactive
Nc1ccc(N)c([N+](=O)[O-])c1,outcome,[16],inactive
same,AC50,[17],77.1 µM (active) [middle of 5 runs]
same,outcome,[2],inactive
same,AC50,[18],3.14 µM (active) [middle of 5 runs]
same,outcome,[4],inactive
same,outcome,[6],inactive
same,outcome,[7],inactive
same,outcome,[8],inactive
same,outcome,[9],inactive
same,outcome,[10],inactive
same,outcome,[11],inactive
same,AC50,[12],41.6 µM (active) [middle of 5 runs]
same,outcome,[19],inactive
same,outcome,[13],inactive
same,outcome,[14],inactive
same,outcome,[15],inactive
Nc1cc([N+](=O)[O-])ccc1C(=O)O,outcome,[1],inactive
same,outcome,[17],inactive
same,outcome,[2],inactive
same,AC50,[18],20.3 µM (active)
same,outcome,[3],inactive
same,outcome,[4],inactive
same,outcome,[6],inactive
same,outcome,[7],inactive
same,outcome,[8],inactive
same,outcome,[9],inactive
same,outcome,[10],inactive
same,outcome,[11],inactive
same,outcome,[12],inactive
same,outcome,[19],inactive
same,outcome,[13],inactive
same,outcome,[14],inactive
same,outcome,[15],inactive
CC(=O)CCc1ccc(O)cc1,outcome,[1],inactive
same,outcome,[17],inactive
same,outcome,[3],inactive
same,outcome,[4],inactive
same,outcome,[5],inactive
same,outcome,[8],inactive
same,outcome,[10],inactive
same,outcome,[11],inactive
same,outcome,[12],inactive
same,outcome,[19],inactive
same,outcome,[13],inactive
same,outcome,[14],inactive
same,outcome,[15],inactive
CC(=N[Si](C)(C)C)O[Si](C)(C)C,outcome,[1],inactive
same,outcome,[17],inactive
same,outcome,[18],inactive
same,outcome,[3],inactive
same,outcome,[4],inactive
same,outcome,[8],inactive
same,outcome,[9],inactive
same,outcome,[10],inactive
same,outcome,[11],inactive
same,outcome,[12],inactive
same,outcome,[13],inactive
same,outcome,[14],inactive
same,outcome,[15],inactive
CCCCCCCCOS(=O)(=O)O,outcome,[1],inactive
same,outcome,[17],inactive
same,outcome,[18],inactive
same,outcome,[3],inactive
same,outcome,[4],inactive
same,outcome,[5],inactive
same,outcome,[7],inactive
same,outcome,[8],inactive
same,outcome,[10],inactive
same,outcome,[11],inactive
same,AC50,[12],135 µM (active)
same,outcome,[19],inactive
same,outcome,[13],inactive
same,outcome,[14],inactive
same,outcome,[15],inactive
C=COCC1CCC(COC=C)CC1 (stereo unspecified),outcome,[1],inactive
same,outcome,[17],inactive
same,outcome,[2],inactive
same,outcome,[18],inactive
same,outcome,[3],inactive
same,outcome,[4],inactive
same,outcome,[5],inactive
same,outcome,[7],inactive
same,outcome,[8],inactive
same,outcome,[9],inactive
same,outcome,[10],inactive
same,outcome,[11],inactive
same,outcome,[12],inactive
same,outcome,[13],inactive
same,outcome,[14],inactive
same,outcome,[15],inactive
Cc1cc(O)c(C)c(C)c1O,outcome,[1],inactive
same,AC50,[17],18.5 µM (active)
same,outcome,[2],inactive
same,outcome,[3],inactive
same,outcome,[4],inactive
same,AC50,[5],52.8 µM (active)
same,outcome,[7],inactive
same,AC50,[8],37.6 µM (active)
same,outcome,[9],inactive
same,outcome,[10],inactive
same,outcome,[11],inactive
same,outcome,[12],inactive
same,outcome,[19],inactive
same,outcome,[13],inactive
same,outcome,[14],inactive
same,outcome,[15],inactive
